US20220289795, “EFFICIENT METHOD FOR PREPARING PPR PROTEIN AND USE OF THE SAME” (EditForce, Inc., published 2022)
Substitutions are numbered along the chain they refer to.

Columns and labels:
Assay in all cases: RPB-ELISA
Details in all cases: tags: N-terminal luciferase, C-terminal 6xHis; label: 5'-biotin; ssRNA
NL_v2_PPR20 = target: T1, NL_v2_PPR20 (Artificial Sequence)
T1 chain: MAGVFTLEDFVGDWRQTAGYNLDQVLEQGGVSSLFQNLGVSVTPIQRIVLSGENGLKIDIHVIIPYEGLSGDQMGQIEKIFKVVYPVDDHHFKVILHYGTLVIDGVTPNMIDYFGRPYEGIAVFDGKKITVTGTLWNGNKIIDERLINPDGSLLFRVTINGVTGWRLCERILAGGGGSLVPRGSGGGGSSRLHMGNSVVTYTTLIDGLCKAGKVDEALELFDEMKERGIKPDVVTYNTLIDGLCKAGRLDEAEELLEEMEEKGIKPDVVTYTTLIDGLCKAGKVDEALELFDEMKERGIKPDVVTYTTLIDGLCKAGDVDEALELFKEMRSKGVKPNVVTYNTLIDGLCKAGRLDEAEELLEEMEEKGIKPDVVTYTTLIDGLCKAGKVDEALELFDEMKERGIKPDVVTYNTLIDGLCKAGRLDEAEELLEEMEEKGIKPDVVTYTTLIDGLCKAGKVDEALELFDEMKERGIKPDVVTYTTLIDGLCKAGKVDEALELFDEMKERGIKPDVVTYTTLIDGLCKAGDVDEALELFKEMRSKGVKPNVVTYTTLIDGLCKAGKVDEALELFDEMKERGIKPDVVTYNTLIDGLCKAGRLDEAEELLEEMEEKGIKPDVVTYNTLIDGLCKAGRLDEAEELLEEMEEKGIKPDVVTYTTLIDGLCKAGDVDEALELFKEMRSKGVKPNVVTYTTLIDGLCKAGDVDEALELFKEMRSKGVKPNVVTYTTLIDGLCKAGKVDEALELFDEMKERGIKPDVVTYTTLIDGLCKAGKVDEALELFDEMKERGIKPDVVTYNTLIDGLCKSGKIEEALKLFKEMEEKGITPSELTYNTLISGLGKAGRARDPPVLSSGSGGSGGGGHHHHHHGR
Procedure, shortened: (§1)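 5′-biotinylated 30-base RNA probes holding 18-base targets were captured on streptavidin plates, blocked, then bound 30 min at room temperature with E. coli lysate of luciferase-fused PPR protein (1.5×10⁸ LU/μL) in Tris-HCl pH 7.6 buffer. After washing, luminescence minus no-RNA background gave binding power.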

v3.1_PPR7 = target: T2, v3.1_PPR7 (Artificial Sequence)
T2 chain: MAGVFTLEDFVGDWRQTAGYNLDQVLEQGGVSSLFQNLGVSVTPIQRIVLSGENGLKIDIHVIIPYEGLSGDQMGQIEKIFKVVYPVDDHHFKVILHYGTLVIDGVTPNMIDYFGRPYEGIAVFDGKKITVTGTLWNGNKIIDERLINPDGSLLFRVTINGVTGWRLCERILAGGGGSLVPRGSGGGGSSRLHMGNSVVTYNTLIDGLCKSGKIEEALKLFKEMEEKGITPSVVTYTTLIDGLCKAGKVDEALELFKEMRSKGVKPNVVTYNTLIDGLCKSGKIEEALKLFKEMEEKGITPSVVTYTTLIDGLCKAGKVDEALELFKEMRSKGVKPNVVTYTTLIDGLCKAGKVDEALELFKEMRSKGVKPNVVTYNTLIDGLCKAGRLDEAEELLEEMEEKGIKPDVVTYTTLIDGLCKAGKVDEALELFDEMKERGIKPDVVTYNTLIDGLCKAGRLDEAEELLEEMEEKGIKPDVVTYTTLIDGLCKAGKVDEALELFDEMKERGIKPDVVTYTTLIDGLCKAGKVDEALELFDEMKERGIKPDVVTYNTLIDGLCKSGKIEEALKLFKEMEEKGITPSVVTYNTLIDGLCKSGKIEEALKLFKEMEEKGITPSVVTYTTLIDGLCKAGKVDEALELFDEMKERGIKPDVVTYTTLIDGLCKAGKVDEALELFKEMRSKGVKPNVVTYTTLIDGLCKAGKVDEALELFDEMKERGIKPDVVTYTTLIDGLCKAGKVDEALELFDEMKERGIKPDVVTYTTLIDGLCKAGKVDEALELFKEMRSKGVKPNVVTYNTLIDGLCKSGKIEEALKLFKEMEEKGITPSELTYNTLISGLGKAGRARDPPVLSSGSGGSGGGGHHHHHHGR
Procedure, shortened: (§2)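 5′-biotinylated 30-base RNA probes (18-base target) immobilised on streptavidin plates, then bound 30 min at RT by E. coli lysate with luciferase-fused PPR protein (1.5×10⁸ LU/μL) in Tris pH 7.6 buffer. Binding = luminescence minus no-RNA background.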

v3.1_PPR22 = target: T3, v3.1_PPR22 (Artificial Sequence)
T3 chain: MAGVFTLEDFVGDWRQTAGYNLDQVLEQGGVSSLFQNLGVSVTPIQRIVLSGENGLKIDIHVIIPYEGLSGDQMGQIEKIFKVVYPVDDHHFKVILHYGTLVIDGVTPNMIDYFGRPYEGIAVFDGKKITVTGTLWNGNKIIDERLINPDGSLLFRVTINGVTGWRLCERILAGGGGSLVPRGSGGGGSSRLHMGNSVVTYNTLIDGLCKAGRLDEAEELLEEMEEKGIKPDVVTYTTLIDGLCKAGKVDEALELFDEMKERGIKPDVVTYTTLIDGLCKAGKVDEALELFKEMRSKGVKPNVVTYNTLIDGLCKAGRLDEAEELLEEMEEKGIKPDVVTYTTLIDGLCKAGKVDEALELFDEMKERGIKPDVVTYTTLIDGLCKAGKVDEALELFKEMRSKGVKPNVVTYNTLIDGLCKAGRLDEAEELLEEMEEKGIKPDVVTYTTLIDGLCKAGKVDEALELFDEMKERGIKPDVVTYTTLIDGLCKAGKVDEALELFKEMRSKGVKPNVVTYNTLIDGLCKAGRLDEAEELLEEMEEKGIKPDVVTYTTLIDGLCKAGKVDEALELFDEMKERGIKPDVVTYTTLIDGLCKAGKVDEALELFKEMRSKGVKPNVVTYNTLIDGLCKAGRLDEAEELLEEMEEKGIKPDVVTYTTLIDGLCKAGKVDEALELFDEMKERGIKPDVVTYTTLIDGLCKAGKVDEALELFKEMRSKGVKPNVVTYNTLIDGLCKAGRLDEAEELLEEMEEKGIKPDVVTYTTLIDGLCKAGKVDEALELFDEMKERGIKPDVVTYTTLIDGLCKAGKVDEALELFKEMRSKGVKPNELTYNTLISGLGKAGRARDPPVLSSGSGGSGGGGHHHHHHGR
Procedure, shortened: as §2

NL_v2_PPR22 = target: T4, NL_v2_PPR22 (Artificial Sequence)
T4 chain: T3 chain with K283D, K388D, K493D, K598D, K703D, K808D
Procedure, shortened: as §1

NL_v2_PPR16 = target: T5, NL_v2_PPR16 (Artificial Sequence)
T5 chain: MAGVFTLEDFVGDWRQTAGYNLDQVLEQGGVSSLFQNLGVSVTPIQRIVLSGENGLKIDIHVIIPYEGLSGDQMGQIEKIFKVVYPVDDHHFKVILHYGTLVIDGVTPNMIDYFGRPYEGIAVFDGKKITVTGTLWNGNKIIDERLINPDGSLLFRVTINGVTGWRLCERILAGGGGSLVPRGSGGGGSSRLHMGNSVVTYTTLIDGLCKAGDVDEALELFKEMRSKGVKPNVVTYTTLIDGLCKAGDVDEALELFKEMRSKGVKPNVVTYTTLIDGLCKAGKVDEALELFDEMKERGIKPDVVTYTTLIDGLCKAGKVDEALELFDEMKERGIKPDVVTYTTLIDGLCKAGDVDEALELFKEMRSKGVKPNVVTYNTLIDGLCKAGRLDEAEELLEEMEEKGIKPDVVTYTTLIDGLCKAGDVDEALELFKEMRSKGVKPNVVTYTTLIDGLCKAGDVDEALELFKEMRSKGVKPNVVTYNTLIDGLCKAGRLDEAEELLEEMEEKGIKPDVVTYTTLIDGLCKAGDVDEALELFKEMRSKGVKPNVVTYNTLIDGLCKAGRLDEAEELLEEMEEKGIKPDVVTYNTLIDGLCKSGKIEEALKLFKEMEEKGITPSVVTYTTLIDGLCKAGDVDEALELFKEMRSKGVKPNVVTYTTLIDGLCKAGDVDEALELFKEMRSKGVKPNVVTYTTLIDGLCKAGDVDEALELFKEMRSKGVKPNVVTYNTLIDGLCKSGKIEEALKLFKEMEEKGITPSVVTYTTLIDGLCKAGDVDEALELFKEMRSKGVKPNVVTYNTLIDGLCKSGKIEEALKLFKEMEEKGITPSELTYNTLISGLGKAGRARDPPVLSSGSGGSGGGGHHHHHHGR
Procedure, shortened: as §1

## GGUGGUGAGGCCCUGGGC
NL_v2_PPR20
  binding signal: 21.1 log2 luminescence
v3.1_PPR7
  binding signal: 23.8 log2 luminescence
v3.1_PPR22
  binding signal: 20.9 log2 luminescence

## GUCAGAGGGUUCUGGAUU
v3.1_PPR7
  binding signal: 21.3 log2 luminescence

## GGUUAGAGAUACAGUGUG
v3.1_PPR7
  binding signal: 23.4 log2 luminescence

## GACUCAGGAAUCGGCUCU
v3.1_PPR7
  binding signal: 21 log2 luminescence

## GUGGGGGUGGUAGGAAAU
NL_v2_PPR20
  binding signal: 22.4 log2 luminescence
NL_v2_PPR22
  binding signal: 21 log2 luminescence
NL_v2_PPR16
  binding signal: 22.1 log2 luminescence
v3.1_PPR7
  binding signal: 24.2 log2 luminescence
v3.1_PPR22
  binding signal: 20.8 log2 luminescence
